Where a name gives a salt, the structure may show the parent alone. ± gives the standard error. Among all 1,300 compounds or so, about 130 (10%) showed an effect of 50% or more. The list comes from a sample in which strong results are over-represented; it also holds similar structures and randomly drawn compounds.
Tested on: Trichoderma virens ATCC 9645
Test: growth yield (OD600) with compound + IPBC relative to untreated control; higher = less growth inhibition
Details: compound concentration: 100 uM, IPBC concentration: 200 ng/ml
Summary of the method: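 Trichoderma virens ATCC 9645 spores, from potato dextrose agar plates grown for 7 days, were brought to 15,000 spores ml^−1 in potato dextrose broth and dispensed as 100 μl aliquots into 96-well plates. Each aliquot received library compounds at 100 μM final, with or without a biocide at 200 ng ml^−1, before growth at 30 °C and OD600 readings on a BioTek EL800 at 40 h and 72 h. Growth is expressed relative to the control containing neither agent and represents means of duplicate screens.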

| SMILES | growth yield (40 h) | growth yield (72 h) |
| --- | --- | --- |
| C#C[C@]1(OC(C)=O)CC[C@H]2[C@@H]3CCC4=C[C@@H](OC(C)=O)CC[C@@H]4[C@H]3CC[C@@]21C [Ethynodiol diacetate] + CCCCNC(=O)OCC#CI [3-iodo-2-propynyl butylcarbamate (IPBC)] | 80.21 ± 0.16% | 92 ± 1.8% |
| Nc1nc2c(ncn2COCCO)c(=O)[nH]1 [Acyclovir] + CCCCNC(=O)OCC#CI [3-iodo-2-propynyl butylcarbamate (IPBC)] | 100 ± 3.5% | 101 ± 3.5% |
| N=C(N)N1CCc2ccccc2C1 [Debrisoquin sulfate] + CCCCNC(=O)OCC#CI [3-iodo-2-propynyl butylcarbamate (IPBC)] | 92.3 ± 15% | 96.9 ± 8% |
| Cc1cc2c(cc1S(N)(=O)=O)S(=O)(=O)CCC2 [Meticrane] + CCCCNC(=O)OCC#CI [3-iodo-2-propynyl butylcarbamate (IPBC)] | 91.8 ± 6.7% | 91.7 ± 3.8% |
| COc1cnc(NS(=O)(=O)c2ccc(N)cc2)nc1 [Sulfameter] + CCCCNC(=O)OCC#CI [3-iodo-2-propynyl butylcarbamate (IPBC)] | 101 ± 7.5% | 101 ± 3.5% |
| CC1(C)O[C@@H]2C[C@H]3[C@@H]4CCC5=CC(=O)CC[C@]5(C)[C@@]4(F)[C@@H](O)C[C@]3(C)[C@]2(C(=O)CCl)O1 [Halcinonide] + CCCCNC(=O)OCC#CI [3-iodo-2-propynyl butylcarbamate (IPBC)] | 86.9 ± 1.1% | 91.77 ± 0.1% |
| O=C1Nc2ccc(Cl)cc2[C@@](C#CC2CC2)(C(F)(F)F)O1 [Efavirenz] + CCCCNC(=O)OCC#CI [3-iodo-2-propynyl butylcarbamate (IPBC)] | 39.4 ± 2.9% | 73.1 ± 8.1% |
| C#C[C@]1(O)CC[C@H]2[C@@H]3CCC4=CC(=O)CC[C@@H]4[C@H]3CC[C@@]21C [Norethindrone] + CCCCNC(=O)OCC#CI [3-iodo-2-propynyl butylcarbamate (IPBC)] | 55.1 ± 1.4% | 83.06 ± 0.63% |
| Nc1nc2c(ncn2COC(CO)CO)c(=O)[nH]1 [Ganciclovir] + CCCCNC(=O)OCC#CI [3-iodo-2-propynyl butylcarbamate (IPBC)] | 99.9 ± 16% | 98.1 ± 10% |
| CCCCCCC[N+](CC)(CC)CCCCc1ccc(Cl)cc1 [Clofilium tosylate] + CCCCNC(=O)OCC#CI [3-iodo-2-propynyl butylcarbamate (IPBC)] | 13.5 ± 5.9% | 74.46 ± 0.42% |
| CC(=O)OCC(=O)[C@H]1CC[C@H]2[C@@H]3CC[C@H]4C[C@H](O)CC[C@]4(C)[C@H]3C(=O)C[C@]12C [Alfadolone acetate] + CCCCNC(=O)OCC#CI [3-iodo-2-propynyl butylcarbamate (IPBC)] | 90.1 ± 8.4% | 95.4 ± 2.9% |
| CN[C@H](CC(C)C)C(=O)N[C@H]1C(=O)N[C@@H](CC(N)=O)C(=O)N[C@H]2C(=O)N[C@H]3C(=O)N[C@H](C(=O)N[C@H](C(=O)O)c4cc(O)cc(O)c4-c4cc3ccc4O)[C@H](O)c3ccc(c(Cl)c3)Oc3cc2cc(c3O[C@@H]2O[C@H](CO)[C@@H](O)[C@H](O)[C@H]2O[C@H]2C[C@](C)(N)[C@H](O)[C@H](C)O2)Oc2ccc(cc2Cl)[C@H]1O [Vancomycin hydrochloride] + CCCCNC(=O)OCC#CI [3-iodo-2-propynyl butylcarbamate (IPBC)] | 84.2 ± 0.95% | 98.27 ± 0.52% |
| CC(=O)Oc1ccc(C(c2ccc(OC(C)=O)cc2)c2ccccn2)cc1 [Bisacodyl] + CCCCNC(=O)OCC#CI [3-iodo-2-propynyl butylcarbamate (IPBC)] | 76.2 ± 2.2% | 86.8 ± 2.1% |
| CC[C@H]1OC(=O)[C@H](C)[C@@H](O[C@H]2C[C@@](C)(OC)[C@@H](O)[C@H](C)O2)[C@H](C)[C@@H](O[C@@H]2O[C@H](C)C[C@H](N(C)C)[C@H]2O)[C@](C)(O)C[C@@H](C)[C@@H]2N[C@@H](COCCOC)O[C@H]([C@H]2C)[C@]1(C)O [Dirithromycin] + CCCCNC(=O)OCC#CI [3-iodo-2-propynyl butylcarbamate (IPBC)] | 89 ± 9.5% | 94.9 ± 6.4% |
| OCCN(CCO)c1nc(N2CCCCC2)c2nc(N(CCO)CCO)nc(N3CCCCC3)c2n1 [Dipyridamole] + CCCCNC(=O)OCC#CI [3-iodo-2-propynyl butylcarbamate (IPBC)] | 44.5 ± 1.6% | 57.37 ± 0.52% |
| NS(=O)(=O)c1cc(C(=O)O)cc(N2CCCC2)c1Oc1ccccc1 [Piretanide] + CCCCNC(=O)OCC#CI [3-iodo-2-propynyl butylcarbamate (IPBC)] | 98.3 ± 13% | 101 ± 6.5% |
| C/C(=C\C(=O)OCCCCCCCCC(=O)O)C[C@@H]1OC[C@H](C[C@@H]2O[C@H]2[C@@H](C)[C@H](C)O)[C@@H](O)[C@H]1O [Mupirocin] + CCCCNC(=O)OCC#CI [3-iodo-2-propynyl butylcarbamate (IPBC)] | 6.51 ± 1.4% | 43.4 ± 5.7% |
| COc1ccc(C(=O)N2CCCC2=O)cc1 [Aniracetam] + CCCCNC(=O)OCC#CI [3-iodo-2-propynyl butylcarbamate (IPBC)] | 83.7 ± 4.3% | 87.3 ± 3.1% |
| c1ccc2c(c1)Nc1ccccc1S2 [Phenothiazine] + CCCCNC(=O)OCC#CI [3-iodo-2-propynyl butylcarbamate (IPBC)] | 34.8 ± 2.7% | 51.3 ± 1.6% |

| SMILES | growth yield (40 h) | growth yield (72 h) |
| --- | --- | --- |
| COc1ccc2cc([C@@H](C)C(=O)O)ccc2c1 [(R) -Naproxen sodium salt] + CCCCNC(=O)OCC#CI [3-iodo-2-propynyl butylcarbamate (IPBC)] | 67.7 ± 2.2% | 81.5 ± 3.5% |
| COc1ccc2c(c1)c(CC(=O)OCC(=O)O)c(C)n2C(=O)c1ccc(Cl)cc1 [Acemetacin] + CCCCNC(=O)OCC#CI [3-iodo-2-propynyl butylcarbamate (IPBC)] | 74.18 ± 0.16% | 84.11 ± 0.21% |
| COc1ccc(OC)c(C(O)C(C)N)c1 (centres undefined) [Methoxamine hydrochloride] + CCCCNC(=O)OCC#CI [3-iodo-2-propynyl butylcarbamate (IPBC)] | 87.4 ± 7.3% | 92.4 ± 5.3% |
| O=C(NCC(O)CO)c1c(I)c(C(=O)NCC(O)CO)c(I)c(N(CCO)C(=O)CO)c1I (centres undefined) [Ioversol] + CCCCNC(=O)OCC#CI [3-iodo-2-propynyl butylcarbamate (IPBC)] | 103 ± 18% | 98 ± 13% |
| CC1(C)O[C@@H]2C[C@H]3[C@@H]4CCC5=CC(=O)C=C[C@]5(C)[C@H]4[C@@H](O)C[C@]3(C)[C@]2(C(=O)CO)O1 [Desonide] + CCCCNC(=O)OCC#CI [3-iodo-2-propynyl butylcarbamate (IPBC)] | 107 ± 5.9% | 103 ± 3.9% |
| CCOC(=O)[C@H](CCc1ccccc1)N[C@@H](C)C(=O)N1[C@H](C(=O)O)C[C@@H]2CCC[C@@H]21 [Ramipril] + CCCCNC(=O)OCC#CI [3-iodo-2-propynyl butylcarbamate (IPBC)] | 95 ± 3.2% | 96 ± 3.9% |
| CC(C)(C#N)c1cc(Cn2cncn2)cc(C(C)(C)C#N)c1 [Anastrozole] + CCCCNC(=O)OCC#CI [3-iodo-2-propynyl butylcarbamate (IPBC)] | 105 ± 3.8% | 98.9 ± 2.2% |
| COc1ccc2cc([C@H](C)C(=O)O)ccc2c1 [(S)-Naproxen] + CCCCNC(=O)OCC#CI [3-iodo-2-propynyl butylcarbamate (IPBC)] | 61.3 ± 1.9% | 78.6 ± 1.1% |
| O=C1CCc2ccc(OCCCCN3CCN(c4cccc(Cl)c4Cl)CC3)cc2N1 [Aripiprazole] + CCCCNC(=O)OCC#CI [3-iodo-2-propynyl butylcarbamate (IPBC)] | 81.8 ± 2.1% | 94.2 ± 1.5% |
| COc1ccc2cc(CCC(C)=O)ccc2c1 [Nabumetone] + CCCCNC(=O)OCC#CI [3-iodo-2-propynyl butylcarbamate (IPBC)] | 39.7 ± 1.6% | 67.1 ± 1.5% |
| Cc1cccc(C)c1OCC(=O)N[C@@H](Cc1ccccc1)[C@@H](O)C[C@H](Cc1ccccc1)NC(=O)[C@H](C(C)C)N1CCCNC1=O [Lopinavir] + CCCCNC(=O)OCC#CI [3-iodo-2-propynyl butylcarbamate (IPBC)] | 108 ± 5.4% | 111 ± 5.1% |
| N=C(N)NS(=O)(=O)c1ccc(N)cc1 [Sulfaguanidine] + CCCCNC(=O)OCC#CI [3-iodo-2-propynyl butylcarbamate (IPBC)] | 89.6 ± 2.5% | 92.4 ± 2.6% |
| C[C@@H]1CC[C@H]2[C@@H](C)C(=O)O[C@@H]3O[C@@]4(C)CC[C@@H]1[C@]32OO4 [Artemisinin] + CCCCNC(=O)OCC#CI [3-iodo-2-propynyl butylcarbamate (IPBC)] | 32.4 ± 1.3% | 76.3 ± 1.1% |
| CC(C)(C(=O)c1cccnc1)c1cccnc1 [Metyrapone] + CCCCNC(=O)OCC#CI [3-iodo-2-propynyl butylcarbamate (IPBC)] | 87.5 ± 1.4% | 87.68 ± 0.84% |
| N[C@@H]1C[C@H]1c1ccccc1 [Tranylcypromine hydrochloride] + CCCCNC(=O)OCC#CI [3-iodo-2-propynyl butylcarbamate (IPBC)] | 99.6 ± 1.8% | 104 ± 3.7% |
| CN(C)c1ccc(O)c2c1C[C@H]1C[C@H]3[C@H](N(C)C)C(O)=C(C(N)=O)C(=O)[C@@]3(O)C(O)=C1C2=O [Minocycline hydrochloride] + CCCCNC(=O)OCC#CI [3-iodo-2-propynyl butylcarbamate (IPBC)] | 58.1 ± 2.2% | 84.6 ± 4.7% |
| Nc1nc2n[nH]nc2c(=O)[nH]1 [Azaguanine-8] + CCCCNC(=O)OCC#CI [3-iodo-2-propynyl butylcarbamate (IPBC)] | 7.47 ± 1.1% | 12.2 ± 0.21% |
| Cc1cc(C2CCCCC2)n(O)c(=O)c1 [Ciclopirox ethanolamine] + CCCCNC(=O)OCC#CI [3-iodo-2-propynyl butylcarbamate (IPBC)] | 3.49 ± 0.32% | 2.83 ± 0.32% |

From the supplement of paper PMC8007513
